# Test results as given in PubChem BioAssay (NCATS).
# Records with an inconclusive call do not appear. Where a call stands in place of a potency, no number is given. Activity calls are given as the source filed them. Calls follow the shape of the dose curve; as a rule, active = well fitted cell-killing curve with a large enough effect; inconclusive = small, poorly fitted or top-dose-only effect; inactive = flat fitted curve, though single readings scatter.
# Experiment: qHTS of pediatric cancer cell lines to identify multiple opportunities for drug repurposing: Primary screen for DAOY cells (AID 1347090); also: nearly all actives have a fitted effect of over 55% in size
# Conditions: DAOY medulloblastoma viability, CellTiter-Glo luminescence, 48 h; series mostly up to 46 µM
# Procedure, shortened: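 Viability measured as metabolically active cells via CellTiter-Glo luminescence following 48 hours of compound exposure, 11-point dilutions in confirmatory testing. 500-1,000 cells/well plated 5 hours before dosing; controls were DMSO and 2.3 µM bortezomib.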
# Potency is read from the fitted curve at half-maximal effect.
row,Compound,Potency
1,COC[C@H](NC(=O)c1cnc(C)s1)C(=O)N[C@@H](COC)C(=O)N[C@@H](Cc1ccccc1)C(=O)[C@@]1(C)CO1,0.296 µM (active)
2,Cc1ccc([N+](=O)[O-])cc1S(=O)(=O)N(C)N=Cc1cnc2ccc(Br)cn12,0.235 µM (active)
3,COc1cc(C=CC(=O)CC(=O)C=Cc2ccc(O)c(OC)c2)ccc1O,21.5 µM (active)
4,OC[C@@H](O)[C@@H](O)[C@H](O)[C@@H](O)CO,inactive
5,CC(C)N1[N]C(=C2C=c3cc(O)ccc3=N2)c2c(N)ncnc21,5.9 µM (active)
6,O=C(O)[C@H](CC(=O)N1C[C@@H]2CCCC[C@H]2C1)Cc1ccccc1,inactive
7,COC(=O)[C@H](CCCN=C(N)N)NS(=O)(=O)c1ccc(C)cc1,inactive
8,CC(C)(O)[C@H]1CC[C@@](C)([C@H]2[C@@H](O)C[C@@]3(C)[C@@H]4C[C@H](O[C@@H]5O[C@H](CO)[C@@H](O)[C@H](O)[C@@H]5O)[C@H]5C(C)(C)[C@@H](O[C@@H]6OC[C@@H](O)[C@H](O)[C@@H]6O)CC[C@@]56C[C@@]46CC[C@]23C)O1,inactive
9,C#C[C@]1(O)CC[C@@H]2[C@@H]3CCC4=CC(=O)CC[C@@H]4[C@H]3CC[C@@]21CC,inactive
10,C[C@@H](Cc1cc2c(c(C(N)=O)c1)N(CCCO)CC2)NCCOc1ccccc1OCC(F)(F)F,inactive
11,C=C(C)[C@@H]1CC[C@]2(C(=O)O)CC[C@]3(C)[C@H](CC[C@@H]4[C@@]5(C)CC[C@H](O)C(C)(C)[C@@H]5CC[C@]43C)[C@@H]12,inactive
12,O=C(O)C(=O)Nc1cccc(C2=NN=N[N]2)c1,inactive
13,C#CCC(Cc1cnc2nc(N)nc(N)c2n1)c1ccc(C(=O)N[C@@H](CCC(=O)O)C(=O)O)cc1 (stereo partly specified),0.118 µM (active)
14,O=c1ccn([C@@H]2O[C@H](CO)[C@H](O)[C@@H]2F)c(=O)[nH]1,inactive
15,CC(C(C)N1CC(=O)NC(=O)C1)N1CC(=O)NC(=O)C1 (stereo unspecified),inactive
16,O=C1c2c(O)cccc2[C@@H]([C@@H]2O[C@H](CO)[C@@H](O)[C@H](O)[C@H]2O)c2cc(CO)cc(O)c21,inactive

row,Compound,Potency
1,O=C1CSC(=O)N1C(CCc1ccncc1)COc1ccc(-c2cccc([N+](=O)[O-])c2)cc1 (stereo unspecified),7.43 µM (active)
2,CCCCCCCCCCCCc1ccc(S(=O)(=O)Nc2nncs2)cc1,inactive
3,CC(C)n1cnc2c(NCCc3ccc(O)cc3)nc(-c3csc4ccccc34)nc21,11.8 µM (active)
4,OCc1ccccc1O[C@@H]1O[C@H](CO)[C@H](O)[C@H](O)[C@H]1O,inactive
5,c1cncc(CN2CCC(n3ncc4c(N5CCOCC5)nc(-c5ccc6[nH]ccc6c5)nc43)CC2)c1,18.7 µM (active)
6,C=C1CCC2[C@](C)(CO)C(O)CC[C@]2(C)C1CC=C1C(=O)OCC1O (stereo partly specified),inactive
7,C[C@H](CCC(=O)O)[C@H]1CC[C@H]2[C@@H]3[C@H](O)C[C@@H]4C[C@H](O)CC[C@]4(C)[C@@H]3CC[C@]12C,inactive
8,O=C(O)CCCCC(CCSCc1ccccc1)SCc1ccccc1 (stereo unspecified),23.5 µM (active)
9,C[C@@]12C[C@@]3(O)O[C@@H](O1)[C@]1(COC(=O)c4ccccc4)[C@@H]3C[C@@]12O[C@@H]1O[C@H](CO)[C@@H](O)[C@H](O)[C@@H]1O,inactive
10,CON=C(C(=O)N[C@@H]1C(=O)N2C(C(=O)O)=C(Cn3ccc(=N)n3CCO)CS[C@H]12)c1csc(N)n1,inactive
11,Cc1ccc(-n2[nH]c(C)c(N=Nc3cccc(-c4cccc(C(=O)O)c4)c3O)c2=O)cc1C,18.7 µM (active)
12,Cn1cc(-c2ccc3ncc(Cc4ccc5ncccc5c4)n3n2)cn1,inactive
13,CC(=O)SCC(Cc1ccccc1)C(=O)NCC(=O)OCc1ccccc1 (stereo unspecified),2.35 µM (active)
14,C=C(C)[C@@H]1CC[C@]2(C)CC[C@]3(C)[C@H](CC[C@@H]4[C@@]5(C)CC[C@H](O)C(C)(C)[C@H]5CC[C@]43C)[C@@H]12,inactive
15,CC(C=CC=C(C)C=CC1=C(C)CCCC1(C)C)=CC=CC=C(C)C=CC=C(C)C=CC1=C(C)CCCC1(C)C,18.7 µM (active)
